Our source for the inhibition values is ChEMBL document CHEMBL3433997, “St. Jude Leishmania screening dataset” (2016).

Format in all cases: functional
For experiment [1], the target named is Solute carrier family 2, facilitated glucose transporter member 1 (Homo sapiens) (UniProt P11166). The experiment can be described thus: ST_JUDE_LEISH: Cytotoxicity at 2uM final concentration against transgenic Leishmania Mexicana promastigotes LmGLUT1 that are glucose transport deficient and complemented with the human glucose transporter GLUT1. Activity is measured by DNA content using SYBR green in vitro.
Chain of Solute carrier family 2, facilitated glucose transporter member 1 (Homo sapiens) (P11166 whole entry): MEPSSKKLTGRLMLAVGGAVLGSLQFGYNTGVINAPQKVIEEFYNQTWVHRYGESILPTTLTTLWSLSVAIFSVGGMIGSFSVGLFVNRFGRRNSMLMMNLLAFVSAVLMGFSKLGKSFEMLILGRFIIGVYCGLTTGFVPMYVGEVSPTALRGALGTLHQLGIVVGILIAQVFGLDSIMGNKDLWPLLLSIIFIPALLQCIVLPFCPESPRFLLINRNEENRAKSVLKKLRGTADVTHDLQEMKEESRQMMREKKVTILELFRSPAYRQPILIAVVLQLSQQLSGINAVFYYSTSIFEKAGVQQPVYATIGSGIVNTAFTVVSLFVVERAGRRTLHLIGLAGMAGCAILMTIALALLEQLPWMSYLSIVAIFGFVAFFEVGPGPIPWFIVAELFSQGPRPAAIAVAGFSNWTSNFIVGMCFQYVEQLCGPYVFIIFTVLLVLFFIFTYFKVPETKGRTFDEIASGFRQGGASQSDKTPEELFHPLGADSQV

The target in experiment [2] is Hexose transporter 1 (Plasmodium falciparum) (UniProt O97467). The experiment can be described thus: ST_JUDE_LEISH: Cytotoxicity at 2uM final concentration against transgenic Leishmania Mexicana promastigotes LmPfHT that are glucose transport deficient and complemented with the Plasmodium falciparum hexose transporter. Activity is measured by DNA content using SYBR green in vitro.

Experiment [3] has as its target Glucose transporter (Leishmania mexicana) (UniProt O61059). Put plainly: ST_JUDE_LEISH: Cytotoxicity at 2uM final concentration against transgenic Leishmania Mexicana promastigotes LmGT2 that are glucose transport deficient and complemented with the L. Mexicana glucose transporter 2. Activity is measured by DNA content using SYBR green in vitro.

In the case of `Cc1[nH]c2ccccc2c1C1=CCN(CCCCCC23CCCc4cccc(c42)NC3=O)CC1` (stereo not given), the inhibition in experiment [1] amounted to 2.18%; in experiment [2], 2.47%; in experiment [3], 3.51%.
The like results for `CNC(=O)c1ccc2[nH]cc(C3CCN(CC4CCC(NC(=O)/C=C/c5ccccc5Cl)CC4)CC3)c2c1` (stereo not given) were, in that order, 10.8%, 9.61% and 8.45%.
The like results for `CCCN(CCC)CCOC(=O)C(OCC)(c1ccccc1)c1ccccc1` were, in that order, 1.8%, 0.63% and -0.33%.
For `COc1ccc(CN2CCN(CCOC(c3ccc(F)cc3)c3ccc(F)cc3)CC2)c(O)c1`, the inhibition came out at 6.6% in experiment [1], 3.26% in experiment [2] and 2.85% in experiment [3].
The like results for `O=C(C=Cc1ccc(Br)cc1)NC1CCC(CN2CCC(c3c[nH]c4ccccc34)CC2)CC1` (stereo not given) were, in that order, 2.45%, 2.86% and 4.98%.
Turning to `Cc1csc(-c2ccc3[nH]cc(C4=CCN(C)CC4)c3c2)n1`, the figures for the inhibition in experiment [1], in experiment [2] and in experiment [3] were 7.46%, 9.43% and 6.12%, respectively.
The like results for `COc1ccc(C(=O)C2CC2CN2CC=C(c3c[nH]c4ccc(OC)nc34)CC2)cc1` (stereo not given) were, in that order, 1.91%, -1.74% and 2.37%.
For the molecule `CCCCCCCCNCC(O)c1ccc(Cl)c(Cl)c1` (stereo not given), the figures for the inhibition in experiment [1], in experiment [2] and in experiment [3] were 2.51%, 3.44% and 1.24%, respectively.
In the case of `CCN(CC)CCOC(=O)C(OC)(c1ccccc1)c1ccccc1`, the inhibition in experiment [1] is 0.95%; in experiment [2] it was 3%; in experiment [3], 1.83%.
Regarding `CS(=O)(=O)Nc1ccc2[nH]cc(C3CCN(CC4CCC(NC(=O)/C=C/c5ccc(Cl)c(Cl)c5)CC4)CC3)c2c1` (stereo not given), the inhibition in experiment [1] was 0.82%; in experiment [2] it was 6.93%; in experiment [3] it was -0.55%.
Turning to `CC1=CC(=O)[C@@H](O)[C@]2(C)[C@H]3[C@@]4(O)OC[C@@]35[C@@H](C[C@@H]12)OC(=O)C[C@H]5[C@@H](C)[C@H]4O`, the inhibition was found to be 7.27% in experiment [1], 2.51% in experiment [2] and 0.79% in experiment [3].
The like results for `CN(c1cc(NC(=O)c2ccccc2)ccn1)C1CCN(Cc2cccc(F)c2)CC1` were, in that order, 1.23%, 4.2% and 2.33%.
Consider `CCCCCSc1cc(O)c(C(CNC)C(C)C)cc1OC` (stereo not given), for which the inhibition in experiment [1] was 1.1%; in experiment [2] it was -1.89%; in experiment [3], -2.39%.
The like results for `COc1ccc(CN2CCN(CCOC(c3ccccc3)c3ccc(Cl)cc3)CC2)c(O)c1` (stereo not given) were, in that order, 9.85%, 10.7% and 6.46%.
The like results for `CN(C)c1cccc(NC(=O)NC2N=C(c3ccccc3)c3ccccc3N(CC(=O)N(C)c3ccccc3)C2=O)c1` (stereo not given) were, in that order, 6.38%, 4.22% and 2.42%.
The matching figures for `CN(Cc1ccccc1)C1CCN(CCc2c[nH]c3ccc(F)cc23)CC1`: 6.41%, 5.56% and 7.12%.
Take `O=C(/C=C/c1cc(C(F)(F)F)ccc1F)N1CCC(CN2CCC(c3c[nH]c4ccccc34)CC2)CC1`: the inhibition in experiment [1] is 1.52%; in experiment [2] it was 1.34%; in experiment [3], -1.26%.
The like results for `Oc1cccc(C2CCCN(Cc3cccc4cc[nH]c34)C2)c1` (stereo not given) were, in that order, 2.13%, 4% and 3.75%.
With `CC(C)CNCc1cccc(-c2cccc(CN(C(=O)Nc3ccccc3)C3CCN(Cc4ccccc4)CC3)c2)c1`, the inhibition stood at 1.9% in experiment [1], 1.81% in experiment [2] and 5.06% in experiment [3].
As for `COc1ccc(F)cc1-c1csc(N(c2ccc(F)cc2)C2CCNCC2)n1`, the values for the inhibition in experiment [1], in experiment [2] and in experiment [3] were 1.56%, 0.21% and 0.05%, respectively.
The matching figures for `CCC1CN2CCc3cc(OC)c(OC)cc3C2CC1CC1NCCc2cc(OC)c(OC)cc21` (stereo not given): 96.6%, 96% and 93.1%.
The matching figures for `NC(=O)CN1CC=C(c2c[nH]c3ccc(Br)cc23)CC1`: -1.87%, 0.93% and 0.77%.
With `O=C(c1cc(C(=O)NCc2ccc(Cl)cc2)c(=O)n(Cc2ccc(Cl)cc2)c1)c1cc(Cl)ccc1O`, the inhibition is -1% in experiment [1], -1.29% in experiment [2] and 3.58% in experiment [3].
Take `N#Cc1c(Cl)cccc1Oc1ccc(S(=O)(=O)N2CCC(CN3CCC(c4c[nH]c5ccccc45)CC3)CC2)cc1`: the inhibition is 1.64% in experiment [1], -0.14% in experiment [2] and -0.73% in experiment [3].
The matching figures for `COc1coc(C(=O)NC2CCN(CC3(c4ccc(Cl)cc4)CCC3)CC2)c1OC`: 4.7%, 4.52% and 2.81%.
As to `CCCCCCCc1cc(O)c2c(c1)OC(C)(C)c1ccncc1-2`, the results for the inhibition in experiment [1], in experiment [2] and in experiment [3] were 1.49%, 2.54% and 1.72%, respectively.
The matching figures for `Cc1cc(N(C)C2CCN(C)CC2)nc(Nc2ccc(Br)cc2)n1`: 3.64%, 6.94% and 1.93%.
The like results for `CC(=O)C1(c2ccccc2)CCN(CCC(NC(=O)c2cc(C(F)(F)F)cc(C(F)(F)F)c2)c2ccc(Cl)c(Cl)c2)CC1` (stereo not given) were, in that order, -0.39%, 0.71% and 5.98%.
Regarding `O=c1n[n+](C2CCCCC2)[n-]o1`, the figures for the inhibition in experiment [1], in experiment [2] and in experiment [3] were -0.73%, -0.13% and -0.34%, respectively.
The matching figures for `CC[C@H]1CN2CC[C@@H]1C[C@H]2[C@H](O)c1cc(N2CCC(O)(c3ccc(Cl)cc3)CC2)nc2ccc(OC)cc12`: 6.73%, 1.34% and 2.62%.
Take `O=C1Nc2cccc3c2C1(CCCCN1CC=C(c2c[nH]c4ncccc24)CC1)CCC3` (stereo not given): the figures for the inhibition in experiment [1], in experiment [2] and in experiment [3] were 5.83%, 4.08% and 3.96%, respectively.
The like results for `CC[C@H]1CN2CC[C@H]1C[C@H]2[C@H](O)c1ccnc2ccc(C#N)cc12` were, in that order, 0.59%, 1.86% and 2.19%.
Take `CN1CC=C(c2c[nH]c3ccc(Sc4ccccc4)cc23)CC1`: the inhibition in experiment [1] stood at 1.74%; in experiment [2] it was 2.9%; in experiment [3], 3.42%.
On to `CCCC(=O)c1c(O)c2ccccc2oc1=O`, for which the inhibition in experiment [1] stood at 6.46%; in experiment [2] it was 7.19%; in experiment [3] it was 5.83%.
`CN(C)CCc1c[nH]c2ccc(C(=O)Nc3ccc(-c4ccncc4)cc3)cc12`: the results for the inhibition in experiment [1], in experiment [2] and in experiment [3] were 0.58%, 0.83% and 0.61%, respectively.
